Several values for one entry are separate records, joined by “and”; a condition that tells them apart may be missing. Equal values may be shown once. Records with an inconclusive call do not appear. Activity calls are given as the source filed them. Calls follow the shape of the dose curve; as a rule, active = well fitted activation curve with a large enough effect; inconclusive = small, poorly fitted or top-dose-only effect; inactive = flat fitted curve, though single readings scatter.
assay: qHTS assay for environmental chemicals that activate the Aryl hydrocarbon Receptor (AhR) signaling pathway (AID 651777); conditions: 1A2-DRE human hepatoma cells, luciferase, 24 h; activation: hits give high values; also: nearly all actives have a fitted effect of over 15% in size; as to activation: % of control where 0% means no effect
From the text: National Center for Advancing Translational Sciences [NCATS]
NIH Chemical Genomics Center [NCGC]
U.S. Environmental Protection Agency [EPA]
National Institutes of Environmental Health Sciences [NIEHS]
National Toxicology Program [NTP]
The Aryl hydrocarbon Receptor (AhR) plays a critical role in the development of cancer or neoplasm and its formation is most likely due to genetic mutations and the influence of environment. Exposure to environmental pollutants such as polycyclic aromatic hydrocarbons (PAH), their halogenated derivatives and heterocyclic amines causes the induction of phase I and II enzymes. The transcriptional activation of CYP1A2 is directly regulated by AhR.
A cell based assay (1A2-DRE cells, developed by Puracyp, Inc., CA) was used to assess the activation of AhR. Human hepatoma cells were stably transfected with the dioxin response element (DRE) and CYP1A2 promoter fused to a luciferase gene. Increased luciferase activity can be used to identify the compounds that cause the induction of CYP1A2 and AhR activation.
1,200 cells in 5 uL/well were dispensed into white wall/solid bottom 1536-well plates using a Multidrop Combi (Thermo Scientific) dispenser. Following transfer of 23 nL compound or DMSO vehicle by a pin tool, the plates were incubated 24 hr at 37 C and 5% CO2. 5 ul One-Glo (Promega) was then added to each well and following 30 min incubation at room temperature, luciferase activity was quantified on a ViewLux CCD-based plate reader.
Potency is read from the fitted curve at half-maximal effect.

| Compound | activation | Potency |
| --- | --- | --- |
| NC(=O)N1c2ccccc2C=Cc2ccccc21 | 0.886% (inactive) and -3.46% (inactive) | – |
| Nc1nc(N)c2nc(-c3ccccc3)c(N)nc2n1 | 13.5% (inactive) and 13.2% (inactive) | – |
| NC(=Nc1ccccc1)Nc1ccccc1 | – | 12.6 µM (active) |
| O=c1[nH]c(=O)n([C@H]2C[C@H](O)[C@@H](CO)O2)cc1Br | 0.877% (inactive) | – |
| COc1ccc(CN(CCN(C)C)c2ccccn2)cc1 | 3.63% (inactive) | – |
| COc1cc(Cc2cnc(N)nc2N)cc(OC)c1OC | -1.14% (inactive) | – |
| CN=C(NC#N)NCCSCc1nc[nH]c1C | 2.08% (inactive) | – |
| Nc1ncn([C@@H]2O[C@H](CO)[C@@H](O)[C@H]2O)c(=O)n1 | 5.55% (inactive) and 8.87% (inactive) | – |
| O=C(O)CCCCCCCC(=O)O | -0.0037% (inactive) | – |
| CCCCNC(=O)NS(=O)(=O)c1ccc(C)cc1 | 0.474% (inactive) and 1.06% (inactive) | – |
| Cc1ccc(S(=O)(=O)NC(=O)NN2CCCCCC2)cc1 | 10.4% (inactive) | – |
| COC(=O)[C@H]1[C@H]2C[C@@H]3c4[nH]c5cc(OC)ccc5c4CCN3C[C@H]2C[C@@H](OC(=O)c2cc(OC)c(OC)c(OC)c2)[C@@H]1OC | 3.95% (inactive) and 8.69% (inactive) | – |
| C[C@]12CCC(=O)C=C1CC[C@@H]1[C@@H]2C(=O)C[C@@]2(C)[C@H]1CC[C@]2(O)C(=O)CO | -0.997% (inactive) | – |
| C[C@]12C=CC(=O)C=C1CC[C@H]1[C@@H]3C[C@@H](O)[C@](O)(C(=O)CO)[C@@]3(C)C[C@H](O)[C@@]12F | 0.771% (inactive) | – |
| CC(=O)Nc1nnc(S(N)(=O)=O)s1 | -1.84% (inactive) | – |
| CC(C)(Oc1ccc(CCNC(=O)c2ccc(Cl)cc2)cc1)C(=O)O | -0.0115% (inactive) | – |
| CCCCOCCOCCOCc1cc2c(cc1CCC)OCO2 | 5.54% (inactive) and 1.27% (inactive) | – |

— PubChem BioAssay (NCATS)
